Records with an inconclusive call do not appear. Entries that show only a call come without a potency. Activity calls are given as the source filed them. Calls come from the whole dose curve; as a rule, active = well fitted inhibition curve with a large enough effect; inconclusive = small, poorly fitted or top-dose-only effect; inactive = flat fitted curve, though single readings scatter.
Potency is the fitted concentration of half-maximal effect.

In the first experiment the test system is ATS189. Nature of the experiment: qHTS profiling for inhibitors of Plasmodium falciparum proliferation (AID 504749). Note: nearly all actives have a fitted effect of over 60% in size. The conditions noted are these: P. falciparum in erythrocytes, SYBR Green DNA, 72 h; series mostly up to 28.7 µM. Summed up: (§1)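 SYBR Green fluorescence of parasite DNA, read after lysis and overnight dark incubation, measured growth over 72 h in erythrocyte culture at 0.3% parasitemia and 2.5% hematocrit. Data normalised to DMSO and 0.29 uM artemisinin, with plate-drift correction.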
Turning to `CCOC(=O)[C@H](CCc1ccccc1)N[C@H]1CS[C@H](c2cccs2)CN(CC(=O)O)C1=O`, the Potency entry was “inactive”.

For `CCc1c2c(nc3ccc(OC(=O)N4CCC(N5CCCCC5)CC4)cc13)-c1cc3c(c(=O)n1C2)COC(=O)[C@]3(O)CC`, the Potency entry is “inactive”.

In the case of `CC(C)NCC(O)c1ccc(NS(C)(=O)=O)cc1` (stereo not drawn), the Potency entry is “inactive”.

Turning to `CC(C)OC(=O)C(C(=O)OC(C)C)=C1SC=CS1`, the Potency result is “inactive”.

`CC[C@H](C)C(=O)O[C@H]1C[C@@H](C)C=C2C=C[C@H](C)[C@H](CC[C@@H]3C[C@@H](O)CC(=O)O3)[C@H]21`: the Potency result was “inactive”.

Regarding `O=c1cc(O)c(Cl)c[nH]1`, the Potency result is “inactive”.

Take `CC(=O)Oc1ccccc1C(=O)Nc1ncc([N+](=O)[O-])s1`: the Potency result is “inactive”.

With `COc1ccc(C(=O)CC(=O)c2ccc(C(C)(C)C)cc2)cc1`, the Potency result was “inactive”.

Regarding `CNC1CCCN(c2c(F)cc3c(=O)c(C(=O)O)cn(C4CC4)c3c2OC)C1` (stereo not drawn), the Potency entry is “inactive”.

The subject of another experiment is ATS95. The experiment is described as above. The note with it: P. falciparum in erythrocytes, SYBR Green DNA, 72 h; series mostly up to 28.7 µM. Summed up:
as §1
Regarding `S=P(N1CC1)(N1CC1)N1CC1`, the Potency result is “inactive”.

For the molecule `COc1cc([C@@H]2c3cc4c(cc3[C@H](O)[C@H]3COC(=O)[C@H]23)OCO4)cc(OC)c1OC`, the Potency is 8.91 µM (active).

As to `COC(=O)Nc1nc2ccc(C(=O)c3ccccc3)cc2[nH]1`, the Potency result was “inactive”.

Regarding `COc1ccc2cc3[n+](cc2c1OC)CCc1cc2c(cc1-3)OCO2`, the Potency is 1.12 µM (active).

For `CNNCc1ccc(C(=O)NC(C)C)cc1`, the Potency result is “inactive”.

For the molecule `N=C(N)c1ccc(OCCCCCOc2ccc(C(=N)N)cc2)cc1`, the Potency is 1.12 µM (active).

Consider `Oc1c(Cl)cc(Cl)c2cccnc12`, for which the Potency is 7.94 µM (active).

Turning to `CCc1cc(C(N)=S)ccn1`, the Potency entry is “inactive”.

As for `COc1cc2c(Nc3ccc(Br)cc3F)ncnc2cc1OCC1CCN(C)CC1`, the Potency was 3.55 µM (active).

Consider `COC(=O)Nc1nc2ccc(Sc3ccccc3)cc2[nH]1`, for which the Potency result is “inactive”.

For `C1CCC(C(CC2CCCCN2)C2CCCCC2)CC1` (stereo not drawn), the Potency is 11.2 µM (active).

As for `CC(C)Cn1cnc2c(N)nc3ccccc3c21`, the Potency result was “inactive”.

On to `CCCc1nc(C)c2c(=O)[nH]c(-c3cc(S(=O)(=O)N4CCN(CC)CC4)ccc3OCC)nn12`, for which the Potency result was “inactive”.

For `CC(C)(Sc1cc(C(C)(C)C)c(O)c(C(C)(C)C)c1)Sc1cc(C(C)(C)C)c(O)c(C(C)(C)C)c1`, the Potency entry is “inactive”.

On to `COc1cc(NCc2ccc3nc(N)nc(N)c3c2C)cc(OC)c1OC`, for which the Potency was 0.631 µM (active).

As to `CCCCOc1ccc(CC(=O)NO)cc1`, the Potency was 3.55 µM (active).

With `Cc1nnc(NS(=O)(=O)c2ccc(N)cc2)s1`, the Potency result is “inactive”.

Consider `Nc1nc(N)c2nc(CNc3ccc(C(=O)NC(CCC(=O)O)C(=O)O)cc3)cnc2n1` (stereo not drawn), for which the Potency entry was “inactive”.

As for `CCOC(=O)[C@H](CCc1ccccc1)N[C@H]1CS[C@H](c2cccs2)CN(CC(=O)O)C1=O`, the Potency result is “inactive”.

`CCc1c2c(nc3ccc(OC(=O)N4CCC(N5CCCCC5)CC4)cc13)-c1cc3c(c(=O)n1C2)COC(=O)[C@]3(O)CC`: the Potency entry was “inactive”.

Consider `CC(C)NCC(O)c1ccc(NS(C)(=O)=O)cc1` (stereo not drawn), for which the Potency entry is “inactive”.

With `CC(C)OC(=O)C(C(=O)OC(C)C)=C1SC=CS1`, the Potency result was “inactive”.

In the case of `CC[C@H](C)C(=O)O[C@H]1C[C@@H](C)C=C2C=C[C@H](C)[C@H](CC[C@@H]3C[C@@H](O)CC(=O)O3)[C@H]21`, the Potency result was “inactive”.

With `O=c1cc(O)c(Cl)c[nH]1`, the Potency result is “inactive”.

`CC(=O)Oc1ccccc1C(=O)Nc1ncc([N+](=O)[O-])s1`: the Potency result was “inactive”.

For the molecule `COc1ccc(C(=O)CC(=O)c2ccc(C(C)(C)C)cc2)cc1`, the Potency result is “inactive”.

In the case of `CNC1CCCN(c2c(F)cc3c(=O)c(C(=O)O)cn(C4CC4)c3c2OC)C1` (stereo not drawn), the Potency result was “inactive”.

Another experiment deals with C2A. Described as above. The note with it: P. falciparum in erythrocytes, SYBR Green DNA, 72 h; series mostly up to 28.7 µM. Summed up:
as §1
Consider `S=P(N1CC1)(N1CC1)N1CC1`, for which the Potency result was “inactive”.

On to `COc1ccc(-c2ccc3cc(C(=O)O)ccc3c2)cc1C12CC3CC(CC(C3)C1)C2`, for which the Potency entry is “inactive”.

Regarding `COC(=O)Nc1nc2ccc(C(=O)c3ccccc3)cc2[nH]1`, the Potency entry is “inactive”.

As to `COc1ccc2cc3[n+](cc2c1OC)CCc1cc2c(cc1-3)OCO2`, the Potency was 1 µM (active).

On to `CNNCc1ccc(C(=O)NC(C)C)cc1`, for which the Potency entry was “inactive”.

For the molecule `N=C(N)c1ccc(OCCCCCOc2ccc(C(=N)N)cc2)cc1`, the Potency was 1.26 µM (active).

In the case of `CCc1cc(C(N)=S)ccn1`, the Potency result was “inactive”.

For `COc1cc2c(Nc3ccc(Br)cc3F)ncnc2cc1OCC1CCN(C)CC1`, the Potency is 3.16 µM (active).

Regarding `COC(=O)Nc1nc2ccc(Sc3ccccc3)cc2[nH]1`, the Potency result is “inactive”.

Consider `C1CCC(C(CC2CCCCN2)C2CCCCC2)CC1` (stereo not drawn), for which the Potency is 11.2 µM (active).

Regarding `CC(C)Cn1cnc2c(N)nc3ccccc3c21`, the Potency entry is “inactive”.

For `CCCc1nc(C)c2c(=O)[nH]c(-c3cc(S(=O)(=O)N4CCN(CC)CC4)ccc3OCC)nn12`, the Potency result is “inactive”.

In the case of `CC(C)(Sc1cc(C(C)(C)C)c(O)c(C(C)(C)C)c1)Sc1cc(C(C)(C)C)c(O)c(C(C)(C)C)c1`, the Potency entry is “inactive”.

Consider `COc1cc(NCc2ccc3nc(N)nc(N)c3c2C)cc(OC)c1OC`, for which the Potency is 0.631 µM (active).

In the case of `CCCCOc1ccc(CC(=O)NO)cc1`, the Potency was 1.58 µM (active).

On to `Cc1nnc(NS(=O)(=O)c2ccc(N)cc2)s1`, for which the Potency result is “inactive”.

On to `Nc1nc(N)c2nc(CNc3ccc(C(=O)NC(CCC(=O)O)C(=O)O)cc3)cnc2n1` (stereo not drawn), for which the Potency result was “inactive”.

Consider `CCOC(=O)[C@H](CCc1ccccc1)N[C@H]1CS[C@H](c2cccs2)CN(CC(=O)O)C1=O`, for which the Potency entry was “inactive”.

For the molecule `CCCCCCNC(=O)n1cc(F)c(=O)[nH]c1=O`, the Potency was 12.6 µM (active).

As for `CCc1c2c(nc3ccc(OC(=O)N4CCC(N5CCCCC5)CC4)cc13)-c1cc3c(c(=O)n1C2)COC(=O)[C@]3(O)CC`, the Potency result was “inactive”.

With `CC(C)NCC(O)c1ccc(NS(C)(=O)=O)cc1` (stereo not drawn), the Potency entry was “inactive”.

On to `CC(C)OC(=O)C(C(=O)OC(C)C)=C1SC=CS1`, for which the Potency entry is “inactive”.

Consider `CC[C@H](C)C(=O)O[C@H]1C[C@@H](C)C=C2C=C[C@H](C)[C@H](CC[C@@H]3C[C@@H](O)CC(=O)O3)[C@H]21`, for which the Potency entry is “inactive”.

`O=c1cc(O)c(Cl)c[nH]1`: the Potency result was “inactive”.

`CC(=O)Oc1ccccc1C(=O)Nc1ncc([N+](=O)[O-])s1`: the Potency result is “inactive”.

In the case of `COc1ccc(C(=O)CC(=O)c2ccc(C(C)(C)C)cc2)cc1`, the Potency entry was “inactive”.

In the case of `CNC1CCCN(c2c(F)cc3c(=O)c(C(=O)O)cn(C4CC4)c3c2OC)C1` (stereo not drawn), the Potency entry was “inactive”.

Values taken from PubChem BioAssay (NCATS).
